From PubChem BioAssay
JMJD2A Tudor inh: inhibitors of human JMJD2A Tudor domain. O75164. AlphaScreen JMJD2A-Tudor / H3K4me3 peptide binding. Potency, µM (titrated, usually from 114 µM), for inactives: top-dose activity change, negative = inhibition, hits mostly inhibitors. hit rate 4.4% among 390,000. AID 504339; note: potency is the fitted concentration of half-maximal effect; % is set by controls: 0 for no effect and ±100 for the full control effect; nearly all actives have a fitted effect of over 50% in size
HP1b binding inh: blocks HP1-beta chromodomain binding to methylated histone tails | P83916 | AID 540317 | AlphaScreen HP1-beta / biotin-H3K9me3 peptide binding | hit rate 0.56% among 390,000 | Potency, µM (highest dose often 114 µM), inactives show at the highest dose activity change, negative = inhibition, most hits filed as inhibitors; note: potency is the fitted concentration of half-maximal effect; nearly all actives have a fitted effect of over 70% in size
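HP1-beta protein (50 nM final) preincubated 30 min at room temperature with biotinylated H3(1-18)K9me3 peptide (50 nM) in PBS pH 7.4, 0.01% Tween-20, then compound added for 30 min. AlphaScreen streptavidin donor/nickel chelate acceptor beads (10 ug/mL final), 30 min dark, luminescence read.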
G9a block: G9a (human) methyltransferase inhibition. Potency, µM (titrated, usually from 102 µM), without a hit: at the top dose activity, negative = inhibition, actives largely listed as inhibitors. hit rate 8.8% among 350,000. G9a H3K9 monomethylation, AlphaScreen, 2 h; note: potency is the fitted concentration of half-maximal effect; % is set by controls: 0 for no effect and ±100 for the full control effect; nearly all actives have a fitted effect of over 75% in size
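Using a bead-based AlphaScreen, monomethylated H3K9 product from 2 h room-temperature reactions (G9a 20 nM, peptide 500 nM, SAM 20 uM) was detected with 0.5 ug/mL rabbit anti-H3K9me1 antibody.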
CtBP-E1A blk: inhibitors of CtBP/E1A interaction | AlphaScreen GST-E1A/His-CtBP binding, 1536-well; active compounds read low | activity change, % (no concentration beside the values) | hit rate 0.49% among 340,000 | AID 651724; in the data active = activity change below about -65%; inconclusive = mostly about -30% to -63%; note: % is set by controls: 0 for no effect and ±100 for the full control effect
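Homogeneous bead-based format: GST-tagged E1A captured on glutathione donor beads, His-tagged CtBP on nickel acceptor beads; compounds precede bead addition by 2 h at 37 °C.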
BAZ2B block: blocks human BAZ2B; Q9UIF8; AlphaScreen BAZ2B-H3K14Ac peptide displacement; Potency, µM (titrated, usually from 114 µM), inactives show top-dose activity change, negative = inhibition, most hits filed as inhibitors; hit rate 4.4% among 360,000; AID 504333; note: potency is the fitted concentration of half-maximal effect; % is set by controls: 0 for no effect and ±100 for the full control effect; nearly all actives have a fitted effect of over 60% in size
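AlphaScreen luminescence quantifies BAZ2B engagement of H3K14Ac peptide; the protein and biotinylated peptide are both at 50 nM final, buffer PBS pH 7.4 with 0.01% Tween-20, all steps at room temperature.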
Six1-Eya2 blk: Six1/Eya2 interaction inhibition. AlphaScreen GST-Six1/His-Eya2 binding, biochemical; active compounds read low. Q15475+O00167. hit rate 0.56% among 360,000. activity change, % (no concentration beside the values). AID 651725; in the data active = activity change below about -65%; inconclusive = mostly about -30% to -63%; note: % is set by controls: 0 for no effect and ±100 for the full control effect
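Compounds are tested against tagged Six1 and Eya2 proteins bridged by glutathione donor and nickel acceptor beads; after a one-hour incubation at 37 °C without light, AlphaScreen emission is recorded.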
An asterisk follows results filed as active; ? = inconclusive; . = no result given; ! = repeats disagree; [ ] = dose if it differs, or a comment. In the library only some 10% were active in any assay of this set; here they are far more common. Unless noted, calls come from the whole dose curve; as a rule, active = well fitted inhibition curve with a large enough effect; inconclusive = small, poorly fitted or top-dose-only effect; inactive = no such curve, though single readings can be large or run the other way.

SMILES	JMJD2A Tudor inh	HP1b binding inh	G9a block	CtBP-E1A blk	BAZ2B block	Six1-Eya2 blk
COc1ccc2c(c1)CCO[C@]21O[C@H](CCO)C[C@H](O)[C@H]1O	.	.	.	1	.	-1
O=C(c1cc(-c2ccccc2Cl)nc2ccccc12)N1CCC1	-9%	14%	-38%	1	-2%	-1
CC(=O)c1ccc(OC2(C)CCN(Cc3cc4ccccc4[nH]3)C2)cc1 (stereo unspecified)	.	.	.	-5	.	-8
Oc1ccccc1/C=N/Nc1nc2ccccc2o1	-24%	31%	.	-77*	-2%	-72*
N#C/C(=C\c1ccc(N2CCCCC2)o1)C(N)=O	-15%	8%	28µM*	-11	28µM*	-21
COc1cc2ccc(=O)oc2c(O)c1OCC=C(C)C	?	-11%	11µM*	-6	-33%	-2
CCOc1ccc2nc(NC(=S)N(C)C)sc2c1	13µM*	?	1.6µM*	-3	35µM*	-4
COc1ccc2[nH]c(N=Nc3ccccc3C)c(O)c2c1	45µM*	-12%	13µM*	-21	?	-1
CCOC(=O)C1CCCN(C(=O)CCNS(=O)(=O)c2ccc(Br)cc2)C1 (stereo unspecified)	-13%	56%	0%[12.7 µM]	12	-5%	2
O=C(NCC1CCCO1)c1ccc(NC(=O)c2cccc([N+](=O)[O-])c2)cc1 (stereo unspecified)	-10%	31%	14%	-5	-5%	-2
CN1CCc2cccc3c2[C@H]1Cc1ccc(O)c(O)c1-3	8.9µM*	14µM*	1.4µM*	-11	?	-10
CC(C)(C)C(=O)Nc1ccc(C(=O)CSc2nnc(C3CC3)n2C2CC2)cc1	1%	31%	?	12	12%	3
CCCC(=O)N/N=C1\CS(=O)(=O)N(C)c2ccsc21	-9%	4%	-14%	-4	-39%	-8
CN(CC(=O)Nc1cccc(F)c1)C(=O)c1ccc(N2CCOCC2)c([N+](=O)[O-])c1	-20%	13%	6%	-1	-19%	4
CCCCCc1c(O)nc(SCCN2CCOCC2)[nH]c1=O	-17%	-1%	-4%	3	-27%	1
NC(=O)CSc1nc2scc(-c3ccco3)c2c(=O)n1-c1ccccc1	45µM*	?	?	3	?	?
CN(CC(=O)Nc1ccc(Cl)cc1)C(=O)CCc1nc2sc3c(c2c(=O)[nH]1)CCCC3	-17%	3%	50µM*	-16	0%	-3
Cc1cccc(-n2c(CCc3ccccc3)nnc2SCC(=O)c2ccccc2)c1	?	22%	1.8µM*	11	-13%	-7
CO/N=C(\C(=O)N[C@@H]1C(=O)N2C(C(=O)O)=C(CSc3nc(=O)c(O)nn3C)CSC12)c1csc(N)n1 (stereo partly specified)	.	.	28µM*!	.	.	.
Cn1nccc1C(=O)N/N=C/c1c(O)ccc2ccccc12	-21%	51%	21%	-83*	?	-87*
S=c1[nH]nc(-c2ccc(Br)cc2)n1-c1ccc(Br)cc1	-31%	20%	8.9µM*	.	-12%	7
Cc1noc(C)c1-c1ccc2ncnc(Nc3ccc(F)cc3)c2c1	.	.	21%[0.501 µM]	.	.	.
COC1=C(OC)C(=O)c2ccccc2C1=O	.	.	20µM*!	.	.	.
O=C(c1cccc(N2C(=O)c3ccccc3C2=O)c1)N1CCCCCC1	0%	44%	22µM*	10	?	5
COC(=O)c1ccccc1NC(=O)c1cc(-c2cccs2)on1	2%	15%	-6%[59 µM]	-2	3%	7
SMILES	JMJD2A Tudor inh	HP1b binding inh	G9a block	CtBP-E1A blk	BAZ2B block	Six1-Eya2 blk
COc1ccccc1C1(CC(=O)N2CCOCC2)CCOC(C(C)C)C1 (stereo unspecified)	-10%[11.4 µM]	-7%	50µM*	3	?	2
CCOCCCn1c(=O)c2ccccc2n2c(=S)[nH]nc12	4µM*	-13%	10µM*	.	-24%	-2
CCCCCCn1c(/C=C/c2ccccc2)nc2ccccc21	185%	300%	165%[59 µM]	.	408%	.
O=C(O)c1ccc(Cl)c(NC(=S)NC(=O)c2ccccc2[N+](=O)[O-])c1	-3%[57.1 µM]	-1%	32µM*	7	-1%	-1
Cc1cccc(C(=O)Nc2nnc(-c3ccco3)o2)c1	?	35%	5%	?	45µM*	?
Cc1oc2c(CN3CCCCC3)c(O)ccc2c(=O)c1-c1ccc(Cl)cc1	-8%	12%	21%	3	5%	6
Cc1ccc(-c2ccc(CCC(=O)O)n2Cc2ccco2)cc1	?	-6%	50µM*	-4	?	-10
CCOc1ccc(NC(=O)CSc2ccc(-c3sc(-c4ccccc4)nc3C)nn2)cc1	6%	59%	-5%[59 µM]	.	-5%	.
Cc1cccc(C(=O)N2CCC(=O)N([C@H](COCc3cccc(Cl)c3)Cc3ccccc3)CC2)c1	.	.	4%[59 µM]	2	.	-7
COc1ccc(C(=S)N2CCCCCC2)cc1	89µM*	?	6.3µM*	-2	3%	-5
O=C(CSc1nc(O)c(C/C=C/c2ccccc2)c(=O)[nH]1)Nc1cccc(F)c1	-30%	-10%	-38%[59 µM]	.	-12%	.
Cc1ccccc1Nc1nnc(SCC(=O)Nc2ncc(C(F)(F)F)cc2Cl)s1	-12%	12%	-4%[59 µM]	-25	-8%	12
OC[C@@H]1CN(Cc2cccnc2)C[C@H](n2cnc3c(N4CCCC4)ncnc32)O1	.	.	.	5	.	-2
Cc1cc(C)cc(N2C(=O)c3nccnc3C2=O)c1	1%	23%	-2%	-8	1%	-3
Cc1c(O)nc(SCC(=O)Nc2cccc(C(F)(F)F)c2)n(-c2ccccc2)c1=O	-23%	-3%	45µM*	0	-30%	-1
COc1ccccc1/C=C1/C(=O)ON=C1C	-21%	7%	-34%[12.7 µM]	-3	-19%	2
O=C(NCc1cccnc1)c1cc(-c2ccco2)on1	-8%	23%	40µM*	5	-34%	0
O=C(c1cc(C2CC2)nn1-c1ccccc1)N1CCN(Cc2ccccc2)CC1	.	.	.	-1	.	-9
Cc1cc(O)ccc1Nc1cc(-c2cccc(N(C)C)c2)ncn1	.	.	.	6	.	-14
CCCSC1=N/C(=C\c2ccc([N+](=O)[O-])o2)C(=O)S1	11µM*	35µM*	?	-11	13µM*	?
O=[N+]([O-])c1cccc(/C=N/Nc2nc(NCc3ccccc3)nc(N3CCOCC3)n2)c1O	20µM*	-7%	?	-67*	-24%	-94*
CCCCCCN1C=CC=C/C1=C\C=C(C#N)C#N	?	-31%	-48%[12.7 µM]	-23	35µM*	-19
